Only a selection was taken, and hits are over-represented in it overall.
ROS inducer: cancer cell ROS induction; U2OS ROS induction, H2DCF-DA fluorescence; ROS induction (% of piperlongumine), % at 10 µM; hit rate 2% among 46,000; in the data active means ROS induction above about 79%, passing the limit was not always enough;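 further: 0% = DMSO vehicle median and 100% = reference compound median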
* hit, by the source's call.

SMILES	ROS inducer
COC(=O)C(CC#Cc1ccc2c(c1)[C@]1(C(=O)N2)[C@H](c2ccccc2OCCO)N2[C@H](c3ccccc3)[C@H](c3ccccc3)OC(=O)[C@H]2[C@@H]1C(=O)NC[C@H](O)c1ccccc1)C(=O)OC	205*
C=CCn1c(=O)c2c(nc3n2CCN3c2ccc(F)cc2)n(C)c1=O	48
C=CCNC(=O)[C@H]1[C@@H]2C(=O)O[C@@H](c3ccccc3)[C@@H](c3ccccc3)N2[C@@H](c2ccc(OCCO)cc2)[C@]12C(=O)Nc1ccc(C#CC3=CCCCC3)cc12	43
COC(=O)c1ccccc1NC(=O)COc1ccc(I)cc1	9
Nc1cc(C(F)(F)F)ccc1Sc1nc2ccccc2s1	2
CC1CCN(S(=O)(=O)c2ccc(C(=O)NC34CC5CC(CC(C5)C3)C4)cc2)CC1	0
Cc1cc(C(=O)Nc2cccc3c2O[C@H](CN(C)Cc2ccc(-c4ccccc4)cc2)[C@H](C)CN([C@@H](C)CO)C3=O)n(C)n1	19
Cc1ccc(-c2nnc(N3CCOCC3)c3ccccc23)cc1S(=O)(=O)NC(C)(C)CO	-7
COCCn1c(=O)c(C#N)cc2c(=O)n3ccccc3nc21	20
COC(=O)COc1cccc(NC(=O)c2cc(OC)cc(OC)c2)c1	108*
CNC(=O)C1CC(=O)N(C2CCCCCC2)C1 (stereo unspecified)	-11
CCOC(=O)CSc1nnc(-c2ccc(OC)cc2)n1-c1ccccc1C	9
COCCOC(=O)N1C(=O)[C@@]2(c3ccccc31)[C@H](c1ccc(O)cc1)N1[C@H](c3ccccc3)[C@H](c3ccccc3)OC(=O)[C@H]1[C@@H]2C(=O)N1CCc2cc(OC)c(OC)cc2C1	11
CC(=O)OCC(=O)[C@@]12OC3(CCCC3)O[C@@H]1CC1C3CCC4=CC(=O)C=C[C@]4(C)[C@@]3(F)[C@@H](O)C[C@@]12C (stereo partly specified)	129*
CCOC(=O)c1nnn2c1nc(SCc1ccc(F)cc1)c1ccccc12	59
O=C(Nc1cccc(F)c1)c1cc(S(=O)(=O)N2CCCCC2)ccc1F	-4
O=C(CN1C(=O)CCc2ccccc21)NCCc1ccccc1	-15
C[C@H](CO)N1C[C@H](C)[C@H](CN(C)Cc2ccc(Cl)c(Cl)c2)Oc2ccc(NS(=O)(=O)c3ccc(Cl)cc3)cc2CC1=O	6
Cc1ccc(CSc2nc3ccc(C(=O)N4CCN(c5ccccc5)CC4)cc3n2C)cc1	-11
C[C@@H]1CN([C@H](C)CO)C(=O)Cc2cc(NS(=O)(=O)c3cccs3)ccc2O[C@H]1CN(C)S(C)(=O)=O	2
COc1ccc(-c2ccc(=O)n(CC(=O)N(C)c3ccccc3)n2)cc1	-8
C[C@H](CO)N1C[C@H](C)[C@@H](CN(C)Cc2ccc(Oc3ccccc3)cc2)Oc2c(NC(=O)c3cnccn3)cccc2C1=O	134*
C=CCN1C(=O)NC(=O)/C(=C\c2cn(Cc3ccccc3)c3ccccc23)C1=O	155*
Cc1ccc(-n2c(=O)c(C#N)cc3c(=O)n4ccccc4nc32)cc1	-1
NC(=O)NCC#Cc1ccc2c(c1)[C@]1(C(=O)N2)[C@H](c2ccccc2OCCO)N2[C@H](c3ccccc3)[C@H](c3ccccc3)OC(=O)[C@H]2[C@@H]1C(=O)NC[C@H](O)c1ccccc1	6
SMILES	ROS inducer
CCOC(=O)c1cnc2c(Cl)c(Cl)ccc2c1N(C)Cc1ccccc1	9
CC12CCC(CC(=O)c3ccccc3)(CC1)CC2	-1
O=S(=O)(c1ccccc1)N1CCC(Cc2ccccc2)CC1	13
Cc1ccc(S(=O)(=O)Nc2ccc3c(c2)C(=O)N([C@H](C)CO)C[C@H](C)[C@H](CN(C)C(=O)c2ccncc2)OCCCC[C@@H](C)O3)cc1	108*
C[C@@H]1CCCCO[C@@H](CN(C)C(=O)Nc2ccc(F)cc2)[C@@H](C)CN([C@H](C)CO)C(=O)c2cc(NC(=O)CCC(F)(F)F)ccc2O1	140*
CCOC(=O)CSc1sc(C(=O)OCC)c2c1S(=O)(=O)N(C)c1ccccc1-2	112*
C=CC[C@@]12N=C(c3ccc(OCCCO)cc3)O[C@@H]1c1ccccc1CN(C(=O)c1ccccc1)C2=O	23
COc1ccc(NC(=O)N(C)C[C@@H]2Oc3ncc(C#Cc4ccc(OC)c(OC)c4)cc3C(=O)N([C@H](C)CO)C[C@@H]2C)cc1	104*
Cc1cc2nc(Sc3c([N+](=O)[O-])nc(C)n3Cc3ccccc3)[nH]c2cc1C	17
C[C@@H]1CCCCO[C@H](CN(C)Cc2ccncc2)[C@@H](C)CN([C@H](C)CO)C(=O)c2cc(NC(=O)C3CCCCC3)ccc2O1	-4
COc1ccc(CN(C)C[C@@H]2Oc3ccc(NC(=O)Cc4ccccc4)cc3CC(=O)N([C@@H](C)CO)C[C@@H]2C)cc1	11
O=C(Nc1ccc(Cl)cc1)OCc1nccn1Cc1ccc(Cl)cc1	-1
O=C(NCc1ccc2c(c1)OCO2)c1ccc2c(=O)n(Cc3ccccc3)c(=S)[nH]c2c1	6
CC(C)NC(=O)N(C)C[C@H]1Oc2c(NC(=O)Nc3ccc4c(c3)OCO4)cccc2C(=O)N([C@@H](C)CO)C[C@H]1C	90*
C[C@@H]1CCCCO[C@@H](CN(C)Cc2ccc(C(=O)O)cc2)[C@@H](C)CN([C@H](C)CO)C(=O)c2cc(NC(=O)CCC(F)(F)F)ccc2O1	2
C[C@H](CO)N1C[C@H](C)[C@@H](CN(C)C(=O)Nc2ccccc2)Oc2ccc(NS(=O)(=O)c3ccccc3)cc2C1=O	2
COC(=O)c1c(NC(=S)Nc2nc(C)cc(C)n2)sc2c1CCC(C)C2 (stereo unspecified)	5
Cc1ccc(Cn2c(SCc3cccc(C(F)(F)F)c3)nc3ccncc32)cc1	1
O=C(NC1CCCCCCC1)c1ccc(CNS(=O)(=O)c2ccc(F)cc2)cc1	-3
C[C@@H]1CN([C@@H](C)CO)C(=O)Cc2cc(NS(=O)(=O)c3cccs3)ccc2O[C@@H]1CN(C)S(=O)(=O)c1cccs1	0
O=C(NCC1OCCc2ccccc21)c1ccc(Br)cc1 (stereo unspecified)	-11
Cc1ccc(S(=O)(=O)Nc2ccc3c(c2)CC(=O)N([C@H](C)CO)C[C@H](C)[C@H](CN(C)S(=O)(=O)c2ccccc2)O3)cc1	10
C=C1C(=O)O[C@@H]2/C=C(/CO)CC/C=C(/C)C[C@H](OC(=O)C(C)CO)[C@@H]12 (stereo partly specified)	154*
COCCOC(=O)N1C(=O)[C@@]2(c3ccccc31)[C@H](C(=O)NC[C@H](O)c1ccccc1)[C@H]1C(=O)O[C@H](c3ccccc3)[C@H](c3ccccc3)N1[C@@H]2c1ccc(OCCO)cc1	84*
C[C@@H]1CCCCO[C@H](CN(C)C(=O)c2ccccc2)[C@@H](C)CN([C@H](C)CO)C(=O)c2cc(NS(=O)(=O)c3ccccc3)ccc2O1	-4
SMILES	ROS inducer
C[C@H](CO)N1C[C@H](C)[C@H](CN(C)C(=O)Nc2ccc3c(c2)OCO3)Oc2c(NS(=O)(=O)c3ccccc3)cccc2C1=O	100*
Cc1ccc(C)c(Cc2c(C)nc3c(C(=O)NC4CC4)cnn3c2C)c1	26
CC(C)N(C(=O)Cn1ncc2c(=O)oc3ccccc3c21)C1CCCCC1	14
C=C[C@]1(C)C[C@H](O)[C@H]2C(=C)C(=O)O[C@@H]2[C@H]1C(=C)CO	15
CC(=O)N1C(=S)NC(=O)/C1=C\c1ccc(C(C)C)cc1	-9
COc1ccccc1NC(=O)c1ccccc1NC(=O)CCc1ccccc1	6
O=c1[nH]cnc2c1sc1nc(N3CCOCC3)c3c(c12)CCCC3	45
CCOC(=O)C1=C(C)N(CCO)C(=O)NC1c1ccc(O)cc1 (stereo unspecified)	-13
Cc1ccccc1OCCCC(=O)Nc1cccc(C(F)(F)F)c1	3
C=CCNc1ncnc2c1c(-c1ccccc1)cn2-c1cccc(C)c1	39
COc1cc(C(=O)Nc2c(C(=O)c3ccccc3)oc3ccccc23)cc(OC)c1OC	10
O=C(Cn1c(SCc2cccc(C(F)(F)F)c2)nc2ccncc21)NCCC1=CCCCC1	-4
